Key:
Conditions in all cases: concentration: 1 μM, replicates: in singlicate; n = 1
[1] = test system: SGK
[2] = test system: SIK2
[3] = test system: SIK
[4] = test system: SLK
[5] = test system: T1, SNARK
T1 construct: gene NUAK2

[6] = test system: SNRK
[7] = test system: SRC
[8] = test system: SRMS
[9] = test system: SRPK1
[10] = test system: SRPK2
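Note: KINOMEscan kinase panel screen.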

SMILES | %Inh [1] | %Inh [2] | %Inh [3] | %Inh [4] | %Inh [5] | %Inh [6] | %Inh [7] | %Inh [8] | %Inh [9] | %Inh [10]
O=c1cc(N2CCOCC2)nc2n(Cc3cccc4ccccc34)ccn12 [GSK2333389] | 0% | 0% | 0% | 0% | 0% | 0% | 0% | 0% | 29% | 0%
Cl.Nc1ncnc2occ(-c3ccc(NC(=O)Nc4cc(C(F)(F)F)ccc4F)cc3)c12 [SB-707548] | 0% | 0% | 0% | 98% | 0% | 0% | 30% | 4% | 50% | 40%
Cc1nnc(-c2ccc3occ(-c4ccc(C(C)O)cc4)c3c2)o1 (stereo not drawn) | 1% | 18% | 10% | 14% | 2% | 9% | 18% | 2% | 0% | 2%
Cl.Oc1cccc(Nc2ccnc3cc(-c4ccncc4)ccc23)c1 [GW494601] | 12% | 69% | 72% | 11% | 12% | 0% | 100% | 0% | 46% | 0%
COCCNC(=O)c1ccc(-c2cc(C(=O)NC3CC3)cc(F)c2C)cc1 [GW868318] | 36% | 0% | 6% | 0% | 16% | 16% | 23% | 24% | 7% | 0%
C[C@@H](Oc1cc(-n2cnc3ccc(NC(=O)NC(C)(C)C)cc32)sc1C(N)=O)c1ccccc1Cl [GSK346294] | 0% | 0% | 0% | 59% | 21% | 0% | 0% | 0% | 20% | 12%
O=C(NCCNc1ccnc(Nc2ccc(F)cc2)n1)Nc1ccccc1F [GSK1379880] | 0% | 0% | 0% | 11% | 0% | 0% | 6% | 0% | 5% | 0%
COc1cc2c(cc1OC[C@@H](O)CO)ncc1c3ccc(C#N)cc3[nH]c21 | 47% | 65% | 21% | 0% | 89% | 58% | 0% | 0% | 0% | 0%
CCc1ccnc(/C=C/c2n[nH]c3cc(Sc4ccccc4C(=O)NC)ccc23)c1 | 0% | 0% | 0% | 0% | 10% | 0% | 4% | 100% | 53% | 0%
Cc1cccc(-c2nc(Nc3ccc4ncsc4c3)c3ccccc3n2)n1 [GW867588] | 5% | 0% | 10% | 7% | 6% | 0% | 7% | 8% | 0% | 0%
[2H]C([2H])(c1cccc(C(F)(F)F)c1C)n1ccn2c(=O)nc(N3CCOCC3)cc12 [GSK2336394] | 0% | 0% | 0% | 22% | 0% | 0% | 0% | 0% | 37% | 0%
Cn1ccc2ncnc(Oc3ccc(NC(=O)Nc4ccncc4)c(Cl)c3)c21 | 0% | 0% | 0% | 0% | 0% | 0% | 13% | 0% | 0% | 0%
O=C(c1ccc(-c2cc(-c3c[nH]nc3-c3ccccn3)ccn2)cc1)N1CCOCC1 [GW812171] | 2% | 0% | 0% | 0% | 16% | 10% | 1% | 28% | 0% | 0%
Cc1cccc(Cn2ccn3c(=O)cc(N4CCOCC4)nc23)c1 [GSK2297542] | 0% | 0% | 3% | 22% | 3% | 0% | 24% | 11% | 11% | 0%
Fc1ccc(-c2ncn(CCCN3CCOCC3)c2-c2cccnc2)cc1 [SB-211743] | 39% | 5% | 0% | 25% | 0% | 0% | 0% | 27% | 0% | 0%
COc1ccc(CNC(=O)NC2CCN(c3ccnc(Nc4ccc(OC)cc4)n3)C2)cc1 (stereo not drawn) [GSK1379727] | 25% | 0% | 1% | 0% | 0% | 0% | 0% | 5% | 43% | 35%
N#Cc1c(N2CCOCC2)sc(-c2ccn[nH]2)c1-c1ccc(Cl)cc1 | 23% | 4% | 13% | 17% | 5% | 12% | 0% | 0% | 0% | 0%

SMILES | %Inh [1] | %Inh [2] | %Inh [3] | %Inh [4] | %Inh [5] | %Inh [6] | %Inh [7] | %Inh [8] | %Inh [9] | %Inh [10]
Cc1ccc(C(=O)NCC(N)=O)cc1-n1c(C)cc(OCc2ccc(F)cc2F)c(Br)c1=O | 0% | 0% | 6% | 24% | 0% | 15% | 16% | 0% | 0% | 0%
Cc1cccc(-c2nc(-c3ccc(S(C)(=O)=O)cc3)sc2-c2ccncc2)c1 | 0% | 0% | 12% | 26% | 2% | 17% | 8% | 0% | 15% | 0%
c1ccc(-c2n[nH]cc2-c2ccnc3ccccc23)nc1 [GW271431] | 0% | 9% | 8% | 16% | 0% | 0% | 7% | 0% | 25% | 0%
CC(C)(C)n1cnc2c(N)ncnc21 [SKF-97359] | 0% | 0% | 0% | 0% | 0% | 0% | 0% | 0% | 0% | 36%
Fc1ccc(-c2ncn(CCCN3CCOCC3)c2-c2ccccn2)cc1 [SB-211742] | 0% | 0% | 11% | 23% | 0% | 0% | 0% | 0% | 0% | 60%
O=C1Cc2cc(Nc3nc(NCc4cccc(S(=O)(=O)C(F)(F)F)c4)ncc3C(F)(F)F)ccc2N1 | 10% | 0% | 6% | 0% | 0% | 0% | 0% | 0% | 0% | 6%
Cc1cn2c(=O)cc(N3CCOCC3)nc2n1Cc1cccc(Cl)c1Cl [GSK2334006] | 0% | 3% | 4% | 32% | 0% | 1% | 42% | 0% | 21% | 0%
Fc1ccc(-c2nn3c(OCC(F)(F)F)cccc3c2-c2ccncc2)cc1 [GW514784] | 15% | 0% | 0% | 0% | 0% | 0% | 0% | 0% | 29% | 0%
CC(C)Oc1ccc2c(-c3ccnc(Nc4ccc(N5CCN(C)CC5)cc4)n3)cnn2n1 [GW696155] | 88% | 83% | 79% | 10% | 99.6% | 23% | 66% | 0% | 85% | 54%
Cc1nnc(-c2ccc3ncc(-c4ccc(S(C)=O)cc4)n3c2)o1 (stereo not drawn) | 0% | 0% | 9% | 14% | 0% | 2% | 0% | 0% | 0% | 0%
COC(=O)Nc1nc2cc(Oc3ccc(NC(=O)Nc4cc(F)ccc4F)cc3)ccc2[nH]1.Cl [GW701424] | 2% | 0% | 0% | 9% | 0% | 0% | 0% | 0% | 0% | 29%
O=C1NC(=O)C(N2CCc3ccccc32)=C1c1cccc(Cl)c1 [SB-408010] | 0% | 0% | 12% | 26% | 2% | 0% | 10% | 0% | 14% | 9%
O=C(NOCC1CC1)c1ccc(F)c(F)c1Nc1ccc(I)cc1Cl | 0% | 0% | 1% | 0% | 0% | 0% | 0% | 0% | 0% | 0%
Cc1c(Cn2c(C)nn3c(=O)cc(N4CCOC(C)C4)nc23)cccc1C(F)(F)F (stereo not drawn) [GSK2344444] | 9% | 0% | 0% | 7% | 0% | 0% | 0% | 0% | 32% | 0%
O=C(NCCNc1ccnc(Nc2ccc(F)cc2)n1)c1cc2ccccc2s1 [GSK1379874] | 0% | 0% | 0% | 17% | 0% | 0% | 0% | 0% | 3% | 19%
NS(=O)(=O)c1cccc(-c2ccc3nccc(-c4cccc(S(N)(=O)=O)c4)c3c2)c1 [GW867253] | 9% | 1% | 0% | 0% | 0% | 0% | 0% | 27% | 0% | 0%
